The record followed here is PubChem BioAssay (Tox21).

The nature of assay [1]: qHTS assay to identify small molecule agonists of the estrogen receptor alpha (ER-alpha) signaling pathway in the presence of an antagonist - cell viability counter screen (AID 1259386).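 Also: series mostly up to about 92 µM; cells exposed to compounds for 22 h at 37 °C before the viability read; nearly all actives have a fitted effect of over 30% in size.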 The method, boiled down:
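Cells are starved of estrogens for 5 days in charcoal-stripped serum, seeded for 24hr and co-treated with ICI-182,780 (10.0nM final) and test compounds. After 22hr at 37C, viability is read as CellTiter-Fluor fluorescence.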

The target of assay [2] is Progesterone receptor (Homo sapiens) (UniProt P06401). The assay can be described thus: qHTS assay to identify small molecule agonists of the progesterone receptor (PR) signaling pathway (AID 1346784; calls by dose curve; also: nearly all actives have a fitted effect of over 30% in size). The method, boiled down:
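PR-UAS-bla HEK 293T cells carrying a UAS-driven beta-lactamase reporter were seeded in medium with 2% charcoal-stripped FBS, preincubated 6 hr at 37C, then exposed to compounds in DMSO for 16 hr; agonism was read by LiveBLAzer B/G FRET fluorescence.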

Assay [3] has the same target. The assay can be described thus: qHTS assay to identify small molecule antagonists of the progesterone receptor (PR) signaling pathway (AID 1346795; active = well fitted inhibition curve with a large enough effect in the signal ratio in the repeat runs, not every such curve was filed as active; the % refers to the signal ratio; also: potency is read from the fitted curve at half-maximal effect). The method, boiled down:
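PR-UAS-bla HEK293T cells carrying a UAS-driven beta-lactamase reporter were plated in medium with 2% charcoal-stripped FBS and rested 6 hr at 37C. Compounds were added with 1 nM R5020 (final) for 16 hr, then FRET substrate loaded 2 hr at room temperature.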
(In general: Quantitative high-throughput screening tests each substance at several concentrations.)

A short description of assay [4]: qHTS assay to identify small molecule antagonists of the progesterone receptor (PR) signaling pathway - cell viability counter screen (AID 1346798). Also: series mostly up to about 92 µM; nearly all actives have a fitted effect of over 50% in size. A digest of the protocol:
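PR-UAS-bla HEK293T cells in medium with 2% charcoal-stripped FBS were treated with compounds plus R5020 for 16 hr at 37C. Cell viability was then read by CellTiter-Glo luminescence after 30 min at room temperature in the same wells.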

A short description of assay [5]: qHTS assay to identify small molecule agonists of the progesterone receptor (PR) signaling pathway - cell viability counter screen (AID 1346799; calls by dose curve; also: nearly all actives have a fitted effect of over 45% in size). A digest of the protocol: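 PR-UAS-bla HEK293T cells, 3,000 per well in medium with 2% charcoal-stripped FBS, were preincubated 6 hr at 37C, then exposed to compounds for 16 hr; viability was read as CellTiter-Glo luminescence after 30 min at room temperature.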

Assay [6] in a line: qHTS assay to identify small molecule antagonists of the TGF-beta/Smad signaling pathway - cell viability counter screen (AID 1346824). Also: nearly all actives have a fitted effect of over 50% in size. The method, boiled down:
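SBE-bla HEK 293T cells, incubated overnight, then compound plus 0.25 ng/mL TGF-beta1 (stock added) for 5 hr at 37 C. Viability was read in the same wells by CellTiter-Glo luminescence after 30 min at room temperature.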

A short description of assay [7]: qHTS assay to identify small molecule agonists of the TGF-beta/Smad signaling pathway - cell viability counter screen (AID 1346829). Also: top concentration of the series differs between compounds; nearly all actives have a fitted effect of over 45% in size. The method, boiled down: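 Tox21 qHTS format: SBE-bla HEK 293T cells treated with DMSO-dissolved compounds for 5 hr; CellTiter-Glo luminescence after 30 min at room temperature.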
A short description of assay [8]: qHTS assay to identify small molecule agonists of the TGF-beta/Smad signaling pathway (AID 1346859; active = well fitted activation curve with a large enough effect in the signal ratio in the repeat runs, not every such curve was filed as active; the % refers to the signal ratio; also: series mostly up to about 77 µM). The method, boiled down: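 HEK 293T cells stably carrying a beta-lactamase reporter driven by the Smad binding element were seeded overnight, exposed to DMSO-dissolved compounds for 5 hr at 37 C, 5% CO2, then loaded with FRET substrate for 2 hr at room temperature.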

For assay [9], the target named is Thyrotropin-releasing hormone receptor (Homo sapiens) (UniProt P34981). Put plainly: qHTS assay to identify small molecule antagonists of the thyrotropin-releasing hormone receptor (TRHR) signaling pathway (AID 1346877; active = well fitted inhibition curve with a large enough effect in the repeat runs, not every such curve was filed as active; also: series mostly up to about 51 µM). The method, boiled down: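 Cells (TRHR-HEK293) are plated and kept 18 h at 37 °C/5% CO2. A calcium-sensitive dye is added for 2 h, compound follows for 5 min at room temperature, and TRH is then given at 1 nM final.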
Thyrotropin-releasing hormone receptor (Homo sapiens), sequence (P34981 whole entry, looked up): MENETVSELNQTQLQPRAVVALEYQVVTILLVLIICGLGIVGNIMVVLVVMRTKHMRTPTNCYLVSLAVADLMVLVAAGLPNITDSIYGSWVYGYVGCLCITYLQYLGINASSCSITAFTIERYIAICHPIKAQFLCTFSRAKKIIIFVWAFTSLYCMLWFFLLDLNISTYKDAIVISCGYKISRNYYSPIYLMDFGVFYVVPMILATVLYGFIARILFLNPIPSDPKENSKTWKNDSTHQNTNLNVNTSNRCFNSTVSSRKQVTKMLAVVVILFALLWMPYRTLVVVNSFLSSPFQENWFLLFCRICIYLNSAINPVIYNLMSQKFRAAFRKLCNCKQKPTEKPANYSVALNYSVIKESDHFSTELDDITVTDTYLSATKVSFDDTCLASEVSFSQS

Assay [10] has the same target. Put plainly: qHTS assay to identify small molecule agonists of the thyrotropin-releasing hormone receptor (TRHR) signaling pathway (AID 1346891; calls by dose curve; also: series mostly up to about 58 µM). The method, boiled down: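 TRHR-expressing HEK293 cells were plated 18 h at 37 °C/5% CO2, loaded with calcium dye 2 h at 37 °C, then given compound in DMSO; fluorescence was read kinetically for 3 min at 1 s intervals.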

Assay [11] can be described thus: Human pregnane X receptor (PXR) small molecule agonists, qHTS cell viability counter screen (AID 1346977). Also: nearly all actives have a fitted effect of over 50% in size. Also: potency is read from the fitted curve at half-maximal effect. The method, boiled down: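 PXR-Luc HepG2 cells in medium with 5% charcoal-stripped FBS were pre-incubated 5hr, then exposed to compounds for 24hr at 37C. Viability was read in the same wells by CellTiter-Fluor fluorescence, reagent added after 23hr with a 1hr incubation.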

Assay [12] in a line: Caspase-3/7 induction in HepG2 cells by small molecules, qHTS assay (AID 1346978). Also: nearly all actives have a fitted effect of over 15% in size. The method, boiled down:
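Wild-type HepG2 cells, 2,000/well, settled 5 hr at 37 C and 5% CO2, then compound-treated for 17 hr; caspase-3/7 activity read by luminescent Caspase-Glo 3/7 after 30 min at room temperature.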

Assay [13] in a line: Caspase-3/7 induction in CHO-K1 cells by small molecules, qHTS cell viability counter screen (AID 1346979). Also: nearly all actives have a fitted effect of over 35% in size. Also: potency is read from the fitted curve at half-maximal effect. The method, boiled down: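 Wild-type CHO-K1 cells were seeded at 1,500 per well, rested 5hr at 37 C, then exposed to compounds in DMSO. After 16hr, CellTiter-Fluor reagent was added and fluorescence read 1hr later as the viability measure.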
The nature of assay [14]: Caspase-3/7 induction in CHO-K1 cells by small molecules, qHTS assay (AID 1346980). Also: nearly all actives have a fitted effect of over 15% in size. A digest of the protocol:
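Wild-type CHO-K1 cells exposed to compounds for 17hr at 37 C, 5% CO2. Caspase-3/7 activity then measured by Caspase-Glo 3/7 luminescence after 30min at room temperature.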

Assay [15] in a line: Caspase-3/7 induction in HepG2 cells by small molecules, qHTS cell viability counter screen (AID 1346981). Also: series mostly up to about 92 µM; nearly all actives have a fitted effect of over 30% in size. A digest of the protocol:
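Steps: seed 2,000 HepG2 cells per well; incubate 5 hr at 37 C; pin-add compounds in DMSO; incubate 16 hr; add CellTiter-Fluor; after 1 hr at 37 C and 5% CO2, read fluorescence.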

Assay [16] addresses Nuclear receptor subfamily 1 group I member 2 (Homo sapiens) (UniProt O75469). The assay can be described thus: Human pregnane X receptor (PXR) small molecule agonists, qHTS assay (AID 1346982). Also: nearly all actives have a fitted effect of over 35% in size. Also: potency is read from the fitted curve at half-maximal effect. The method, boiled down:
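Agonist mode qHTS: PXR-Luc HepG2 cells plated 5 hr before DMSO-dissolved compounds were pinned in, cultured 24 hr at 37 C, 5% CO2; ONE-Glo luminescence readout.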

Assay [17] addresses Cytochrome P450 2D6 (Homo sapiens) (UniProt P10635). The assay can be described thus: Cytochrome P450 Family 2 Subfamily D Member 6 (CYP2D6) small molecule antagonists: luciferase reporter qHTS assay (AID 1671196). Also: nearly all actives have a fitted effect of over 50% in size. Also: potency is read from the fitted curve at half-maximal effect. The method, boiled down: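 P450-Glo format: CYP2D6 converts a proluciferin substrate to luciferin in an NADPH-driven reaction lasting 1 h at room temperature. Light output, proportional to CYP2D6 activity, reflects interference by test chemicals.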

Assay [18] has as its target Nuclear receptor subfamily 1 group I member 2 (Homo sapiens) (UniProt O75469). Put plainly: Human pregnane X receptor (PXR) activation by small molecules, qHTS assay (AID 1346985). Also: nearly all actives have a fitted effect of over 40% in size. A digest of the protocol: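 DPX-2 cells (HepG2 co-transfected with a PXR response element and a CYP3A4-promoter luciferase construct) were seeded at 2,000 per well, rested 5 hr at 37C, then exposed to DMSO-dissolved compounds for 24 hr. Activation was read as luciferase luminescence.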

Assay [19] concerns the target Thyrotropin receptor (Homo sapiens) (UniProt P16473). The assay can be described thus: qHTS assay to identify small molecule antagonists of the thyroid stimulating hormone receptor (TSHR) signaling pathway (AID 1259385; calls by dose curve; also: nearly all actives have a fitted effect of over 20% in size). The method, boiled down: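 TSHR-HEK293 cells (800/well) plated 18 h, then compounds with Ro20-1724 and TSH at 1.5 ng/mL final, 30 min at room temperature. cAMP quantified by HTRF (cAMP-d2/anti-cAMP-cryptate, 1 h); 15 concentrations in triplicate.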

In assay [20] the target is Nuclear receptor subfamily 1 group I member 2 (Homo sapiens) (UniProt O75469). Put plainly: CYP3A4 induction through human pregnane X receptor (PXR) by small molecules, qHTS assay (AID 1346984). Also: nearly all actives have a fitted effect of over 40% in size. A digest of the protocol:
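Steps: seed DPX-2 cells, 5 hr at 37C; pin-transfer compounds; 24 hr at 37C; add Luciferin-IPA (3uM final), 3 hr at 37C; add One-Glo, 30 min RT; read luminescence.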

“And” between values parts separate entries of the source, which are not always exact repeats. Equal values may be shown once. Records with an inconclusive call do not appear. Some compounds were tested as several samples or in several runs, with calls that do not always agree. The source made the active and inactive calls. Unless noted, calls follow the shape of the dose curve; as a rule, active = well fitted curve in the direction sought with a large enough effect in the repeat runs; inconclusive = weak or mixed curves; inactive = no such curve, though single readings can be large; an effect the other way counts as inactive or inconclusive.

Thyrotropin receptor (Homo sapiens), sequence (P16473 whole entry, looked up): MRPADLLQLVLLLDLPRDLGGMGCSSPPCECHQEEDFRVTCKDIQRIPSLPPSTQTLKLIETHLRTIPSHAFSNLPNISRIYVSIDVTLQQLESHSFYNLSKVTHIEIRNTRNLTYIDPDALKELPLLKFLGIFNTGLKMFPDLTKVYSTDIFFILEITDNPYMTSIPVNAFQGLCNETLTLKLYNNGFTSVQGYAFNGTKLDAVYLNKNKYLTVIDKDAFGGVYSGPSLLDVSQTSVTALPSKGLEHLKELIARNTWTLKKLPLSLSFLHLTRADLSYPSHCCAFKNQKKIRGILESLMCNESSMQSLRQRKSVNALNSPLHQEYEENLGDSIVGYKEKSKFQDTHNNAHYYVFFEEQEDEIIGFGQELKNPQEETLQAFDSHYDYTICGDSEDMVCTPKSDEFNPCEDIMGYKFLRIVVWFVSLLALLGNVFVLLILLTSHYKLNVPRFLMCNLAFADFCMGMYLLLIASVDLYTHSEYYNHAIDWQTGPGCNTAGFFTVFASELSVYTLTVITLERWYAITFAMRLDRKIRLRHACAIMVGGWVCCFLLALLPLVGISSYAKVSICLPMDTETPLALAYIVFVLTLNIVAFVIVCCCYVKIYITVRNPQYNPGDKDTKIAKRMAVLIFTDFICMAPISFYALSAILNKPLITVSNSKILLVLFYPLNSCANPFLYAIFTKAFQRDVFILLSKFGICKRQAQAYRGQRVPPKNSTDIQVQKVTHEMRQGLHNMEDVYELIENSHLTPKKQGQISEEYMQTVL
Progesterone receptor (Homo sapiens), sequence (P06401 whole entry, looked up): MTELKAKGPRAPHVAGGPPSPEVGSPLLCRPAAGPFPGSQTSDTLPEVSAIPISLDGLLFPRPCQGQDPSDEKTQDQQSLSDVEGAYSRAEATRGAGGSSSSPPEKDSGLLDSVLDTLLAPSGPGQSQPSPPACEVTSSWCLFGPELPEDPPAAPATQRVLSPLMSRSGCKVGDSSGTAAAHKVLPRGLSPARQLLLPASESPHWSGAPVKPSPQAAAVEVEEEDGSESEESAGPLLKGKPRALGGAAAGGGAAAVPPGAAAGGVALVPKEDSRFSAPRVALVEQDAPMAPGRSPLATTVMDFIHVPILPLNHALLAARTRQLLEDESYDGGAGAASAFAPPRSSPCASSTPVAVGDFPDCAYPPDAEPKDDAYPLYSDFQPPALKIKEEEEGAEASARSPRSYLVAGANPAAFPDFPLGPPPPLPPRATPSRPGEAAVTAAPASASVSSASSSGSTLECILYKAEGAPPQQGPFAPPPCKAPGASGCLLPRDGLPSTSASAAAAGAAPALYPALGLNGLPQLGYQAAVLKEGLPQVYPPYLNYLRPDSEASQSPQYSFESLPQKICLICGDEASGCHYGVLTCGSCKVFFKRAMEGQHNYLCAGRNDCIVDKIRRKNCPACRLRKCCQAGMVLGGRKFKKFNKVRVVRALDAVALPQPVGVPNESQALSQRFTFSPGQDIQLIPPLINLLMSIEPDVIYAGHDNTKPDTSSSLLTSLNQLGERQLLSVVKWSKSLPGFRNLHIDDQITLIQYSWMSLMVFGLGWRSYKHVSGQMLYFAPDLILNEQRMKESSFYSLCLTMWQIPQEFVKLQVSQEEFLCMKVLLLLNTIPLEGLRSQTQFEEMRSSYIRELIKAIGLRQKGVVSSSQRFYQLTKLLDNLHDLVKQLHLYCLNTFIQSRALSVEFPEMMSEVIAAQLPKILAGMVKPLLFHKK
Cytochrome P450 2D6 (Homo sapiens), sequence (P10635 whole entry, looked up): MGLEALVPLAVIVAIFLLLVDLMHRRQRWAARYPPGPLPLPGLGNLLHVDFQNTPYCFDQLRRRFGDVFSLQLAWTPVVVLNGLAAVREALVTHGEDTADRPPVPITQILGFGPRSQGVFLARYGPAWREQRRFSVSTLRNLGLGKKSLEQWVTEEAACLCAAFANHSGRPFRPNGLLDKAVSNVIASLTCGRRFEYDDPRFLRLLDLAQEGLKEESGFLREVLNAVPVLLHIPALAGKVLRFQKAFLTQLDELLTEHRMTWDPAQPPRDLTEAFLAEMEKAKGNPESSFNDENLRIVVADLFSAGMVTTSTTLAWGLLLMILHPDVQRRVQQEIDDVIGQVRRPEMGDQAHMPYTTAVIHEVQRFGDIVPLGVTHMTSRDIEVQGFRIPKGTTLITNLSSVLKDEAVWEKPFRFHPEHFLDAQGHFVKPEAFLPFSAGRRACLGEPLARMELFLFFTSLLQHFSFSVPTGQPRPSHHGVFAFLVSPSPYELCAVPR
Nuclear receptor subfamily 1 group I member 2 (Homo sapiens), sequence (O75469 whole entry, looked up): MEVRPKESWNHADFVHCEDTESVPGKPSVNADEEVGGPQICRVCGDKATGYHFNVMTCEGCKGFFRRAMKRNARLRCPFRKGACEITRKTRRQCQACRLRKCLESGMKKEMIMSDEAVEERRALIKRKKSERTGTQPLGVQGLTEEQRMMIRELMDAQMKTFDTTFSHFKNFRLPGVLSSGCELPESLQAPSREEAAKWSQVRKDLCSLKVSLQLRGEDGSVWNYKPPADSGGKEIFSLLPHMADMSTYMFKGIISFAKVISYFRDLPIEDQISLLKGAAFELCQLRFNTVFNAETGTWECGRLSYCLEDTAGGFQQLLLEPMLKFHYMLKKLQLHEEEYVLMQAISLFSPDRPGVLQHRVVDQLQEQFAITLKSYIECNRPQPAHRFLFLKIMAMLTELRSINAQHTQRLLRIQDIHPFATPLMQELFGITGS

For `CC1=C(/C=C/C(C)=C/C=C/C(C)=C/C(=O)O)C(C)(C)CCC1`, the Potency result in assay [1], in [2], in [3], in assay [4], in [5] and in assay [6] was “inactive” throughout. For the same compound, the Potency result in [7], in assay [10], in [11], in assay [12], in assay [15] and in [17] was “inactive” in each case. The outcome in [8], in assay [9] and in assay [14] was inactive. Moreover, the Potency in assay [13] was 68.5 µM (active) and inactive; in assay [16], 54.5 µM (active) and 61.1 µM (active) and 33.5 µM (active).

As to `NCCNc1cccc2ccccc12`, the Potency entry in assay [1], in [2], in assay [3], in [6], in assay [7] and in assay [10] was “inactive” throughout. Moreover, the Potency entry in [12], in assay [15], in [16] and in [18] was “inactive” each time. For the same compound, the compound was called inactive in [8], in assay [9] and in assay [14]. In addition, the Potency was 50.1 µM (active) and inactive in assay [11]; 66.9 µM (active) and inactive in assay [13]; 5.02 µM (active) and 9.79 µM (active) and 12.3 µM (active) in [17].

In the case of `CC(C)=CCC/C(C)=C/CO`, the result in [19], in [8] and in [14] was inactive. Besides, the Potency result in assay [1], in assay [2], in assay [3], in [6], in assay [7] and in assay [12] was “inactive” throughout. For the same compound, the Potency entry in assay [13] and in assay [15] was “inactive” each time.

As to `O=C1OC(c2ccc(O)cc2)(c2ccc(O)cc2)c2ccccc21`, the compound was called inactive in [19], in assay [8] and in [14]. The Potency result in assay [1], in [2], in [6], in [7] and in assay [12] was “inactive” each time. Further, the Potency in assay [3] was 24.3 µM (active); in assay [13] it was 30.4 µM (active) and inactive; in assay [16] it was 48.2 µM (active) and 27.3 µM (active) and 23.7 µM (active); in assay [17] it was 71 µM (active) and inactive.

With `COc1cc(O)c(C(=O)c2ccccc2)cc1S(=O)(=O)O`, the result in assay [19], in assay [8], in assay [9] and in assay [14] was inactive. Besides, the Potency entry in assay [1], in assay [2], in assay [3], in [6], in assay [7] and in assay [10] was “inactive” throughout. Moreover, the Potency entry in assay [12], in assay [16], in [20], in assay [18] and in assay [17] was “inactive” in each case. Moreover, the Potency result in assay [13] is “inactive and 13.3 µM (active)”.

Consider `CC(C)Cc1ccc(C(C)C(=O)O)cc1` (stereo not drawn), for which the outcome in [19], in [8], in [9] and in [14] was inactive. The Potency entry in assay [1], in assay [2], in assay [3], in assay [7], in assay [10] and in assay [12] was “inactive” throughout. For the same compound, the Potency entry in assay [13], in assay [15], in assay [16] and in assay [17] was “inactive” throughout.

Turning to `CCCCOCCOCCOC(C)=O`, the Potency result in [1], in [2], in assay [3], in [6], in assay [7] and in assay [10] was “inactive” throughout. For the same compound, the Potency entry in assay [12], in [13], in assay [15], in [16] and in [17] was “inactive” in each case. The compound was called inactive in assay [8], in assay [9] and in assay [14].

`NC(=O)N1c2ccccc2C=Cc2ccccc21`: the Potency entry in [1], in [2], in assay [3], in assay [6], in assay [7] and in [10] was “inactive” in each case. Further, the Potency result in assay [12] and in assay [13] was “inactive” throughout. The compound was called inactive in assay [8], in assay [9] and in assay [14]. The Potency in assay [16] was 54.2 µM (active) and inactive; in assay [17], 1.99 µM (active) and inactive.
